For 30 molecules, AC50 and outcome results are on record in PubChem BioAssay (EPA / NIEHS).

Results filed as inconclusive are left out. Activity calls are given as the source filed them. Rule for the calls: active = hit-call score of the fitted dose curve at least 0.9, where 1 is the maximum; inconclusive = response in the unintended direction; inactive = score below 0.9.

Chain of rat Peripheral-type Benzodiazepine Receptor (PBR), Tspo (gene 24230) (P16257 whole entry, looked up): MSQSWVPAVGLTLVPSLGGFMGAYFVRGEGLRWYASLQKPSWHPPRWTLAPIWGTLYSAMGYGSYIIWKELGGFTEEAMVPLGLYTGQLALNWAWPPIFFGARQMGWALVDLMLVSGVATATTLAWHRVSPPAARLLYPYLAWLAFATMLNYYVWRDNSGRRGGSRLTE

In the assay the target is rat Peripheral-type Benzodiazepine Receptor (PBR), Tspo (gene 24230) (UniProt P16257). Description: NVS_MP_rPBR: NovaScreen (NVS) Membrane Protein Assay for rat Peripheral-type Benzodiazepine Receptor (PBR) (AID 2283335). How it is done:
NVS_MP_rPBR is a biochemical, single-readout assay that uses extracted gene-proteins from Rat kidney membranes in a tissue-based cell-free assay. Measurements were taken 1 hour after chemical dosing in a 48-well plate.NVS_MP_rPBR is one of one assay component(s) measured or calculated from the NVS_MP_rPBR assay. It is designed to make measurements of radioligand binding, a form of binding reporter, as detected with scintillation counting signals by Filter-based radiodetection technology.Data from the assay component NVS_MP_rPBR was analyzed into 1 assay endpoint. This assay endpoint, NVS_MP_rPBR, was analyzed in the positive analysis fitting direction relative to DMSO as the negative control and baseline of activity. Using a type of binding reporter, loss-of-signal activity can be used to understand changes in the binding as they relate to the gene Tspo. Furthermore, this assay endpoint can be referred to as a primary readout, because the performed assay has only produced 1 assay endpoint. To generalize the intended target to other relatable targets, this assay endpoint is annotated to the transporter intended target family, where the subfamily is cholesterol transporter.
Binding assays used specific radioligands (tritiated, iodinated) with non-radioactive competitive displacement ligands in agonist or antagonist protocols (as indicated) and various reference compounds and inhibitors to titrate specific binding to receptors and transporters. Most enzyme assays (CYPs, kinases, phosphatases, proteases, HDACs) used recombinant protein and specific substrates (fluorescence mostly, some colorimetric and radioactive) and inhibitors, followed by a biochemical separation of substrate and product. All assays for the biochemical HTS were initially run in duplicate at a single concentration (10 uM for CYP450 assays and 25 uM for all others). […] Each assay was run with positive and negative controls, and concurrent controls on every plate. The follow-up (secondary) screen tested active chemical-pairs in concentration series, as well as a few additional assays not tested in the primary screen, some selected negative inactives, and several cases re-run in the concentration series for confirmatory purposes.
In the case of `CC(C)(C)C(=O)C(Oc1ccc(Cl)cc1)n1cncn1` (stereo not given), the concentration at half-maximal activity (AC50) (as a rule, the midpoint of the concentration-response curve, whichever way the signal moves) is 2.37 µM (active). With `CC1(C)C(C(=O)OC(C#N)c2cccc(Oc3ccccc3)c2)C1(C)C` (stereo not given), the outcome was inactive. On to `COc1ccc(-c2ccccc2)cc1NNC(=O)OC(C)C`, for which the AC50 was 0.0966 µM (active). In the case of `N#Cc1c[nH]cc1-c1cccc2c1OC(F)(F)O2`, the molecule was classed as inactive.

On to `CCCCC(C#N)(Cn1cncn1)c1ccc(Cl)cc1` (stereo not given), for which the AC50 was 12.5 µM (active). As for `COCC(C)N(C(=O)CCl)c1c(C)csc1C` (stereo not given), the AC50 was 2.95 µM (active). `OC(c1ccc(Cl)cc1)(c1ccc(Cl)cc1)C(Cl)(Cl)Cl`: the outcome was inactive. Same read-out and setting: in the case of `O=C1C2CC=CCC2C(=O)N1SC(Cl)(Cl)Cl` (stereo not given) it was “inactive”. With `COC(=O)N(C(=O)N1CO[C@@]2(C(=O)OC)Cc3cc(Cl)ccc3C2=N1)c1ccc(OC(F)(F)F)cc1`, the molecule was classed as inactive. As to `COP(=S)(OC)SCn1nnc2ccccc2c1=O`, the AC50 was 13.6 µM (active). Same read-out and setting: as for `CC(C)NC(=O)N1CC(=O)N(c2cc(Cl)cc(Cl)c2)C1=O`, the figure is 13.3 µM (active); as for `CCOP(=S)(OCC)Oc1nc(Cl)n(C(C)C)n1`, 12.9 µM (active); as for `Cc1nc(N(C)C)nc(OC(=O)N(C)C)c1C`, 19 µM (active).

Take `Cc1c(COC(=O)[C@@H]2[C@H](/C=C(\Cl)C(F)(F)F)C2(C)C)cccc1-c1ccccc1`: the molecule was called inactive. On to `CNC(=O)Oc1cccc2ccccc12`, for which the half-maximal activity concentration (AC50) is 25 µM (active). Same read-out and setting: as for `CCNP(=S)(OC)O/C(C)=C/C(=O)OC(C)C` (stereo not given), the figure is 11.8 µM (active). On the same count and under the same terms, as for `CCOP(=O)(OCC)Oc1nc(Cl)c(Cl)cc1Cl`, the figure is 1.6 µM (active); as for `CC1(C)C(C=C(Cl)Cl)C1C(=O)OC(C#N)c1cccc(Oc2ccccc2)c1` (stereo not given), 5.01 µM (active); as for `COCC(=O)N(c1c(C)cccc1C)C(C)C(=O)OC` (stereo not given), 25 µM (active). Consider `N#Cc1c(Cl)cccc1Cl`, for which the outcome was inactive. On the same count and under the same terms, in the case of `CC(C)=CC1C(C(=O)OCc2coc(Cc3ccccc3)c2)C1(C)C` (stereo not given) it was “inactive”; in that of `COP(=S)(OC)Oc1ccc([N+](=O)[O-])c(C)c1`, “inactive”. As to `CC(C)Oc1cccc(NC(=O)c2ccccc2C(F)(F)F)c1`, the AC50 is 0.28 µM (active). Turning to `Clc1nc(Cl)nc(Nc2ccccc2Cl)n1`, the concentration at half-maximal activity (AC50) is 1.3 µM (active). The same measure, in the same setting: in the case of `CCOC(=O)C(C)OC(=O)c1cc(Oc2ccc(C(F)(F)F)cc2Cl)ccc1[N+](=O)[O-]` (stereo not given) it was 6.45 µM (active); in that of `CCN(CC)c1nc(C)cc(OP(=S)(OC)OC)n1`, 0.467 µM (active); in that of `CCN(CC)C(=O)C(C)Oc1cccc2ccccc12` (stereo not given), 0.125 µM (active). With `COC(=O)c1c(C(F)F)nc(C(F)(F)F)c(C2=NCCS2)c1CC(C)C`, the AC50 is 0.484 µM (active). Take `O=C(Nc1ccccc1-c1ccc(Cl)cc1)c1cccnc1Cl`: the result was inactive. Take `CCCCOCN(C(=O)CCl)c1c(CC)cccc1CC`: the AC50 was 1.65 µM (active).
